This note sets out measurements from PubChem BioAssay.

SMILES strings stand for the structures. Active and inactive are the calls of the source.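 The calls were made as follows: active = inhibition above 20% together with a positive visual image hit; inconclusive = visual image hit but inhibition not above 20%; inactive = no visual image hit.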

This assay can be described thus: inhibitors of TNFa-induced NFkB p65 translocation, primary screen, imaging, HUVEC, MLSMR starter and 10KST1 sets (AID 438).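 Also: compound added about 3h40 before a 20 min TNFalpha stimulation.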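 As to inhibition: signal is the nuclear over cytoplasmic p65 intensity ratio per well.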 The following applies: HUVEC TNFa-induced p65 nuclear translocation; cell count: measured here: nuclei count (cytotoxicity indicator), at 2.08 µM; inhibition: at 2 µM, stronger effect = higher value, 0% TNFa-plus-vehicle, 100% no-TNFa wells.
`NS(=O)(=O)c1ccc(NC(=O)CSc2nnc(Cc3cccs3)n2-c2ccccc2)cc1`: the cell count amounted to 253 and the inhibition was -10.8% (inactive).

As for `O=C(O)CSc1ncn[nH]1`, the cell count turned out to be 718 and the inhibition was -14.4% (inactive).

Consider `Cc1ccc2c(C(=O)CN3CCSCC3)c(C)[nH]c2c1`, for which the cell count worked out at 634 and the inhibition is 4.8% (inactive).

Consider `COc1cccc(CC(=O)Nn2c(C)nc3ccccc3c2=O)c1`, for which the inhibition is 10.5% (inactive) and the cell count stood at 375.

Take `Cc1nnc(SCc2cccc(Oc3ccccc3)c2)n1N`: the cell count was 701 and the inhibition is -4.2% (inactive).

Regarding `CC(CCc1ccccc1)NC(=O)C1CCN(S(=O)(=O)c2cnc[nH]2)CC1` (stereo not given), the inhibition is -20.8% (inactive) and the cell count was 554.

As for `Cc1ccc(C)n1-c1ccc(-n2cnnn2)cc1`, the cell count came to 572 and the inhibition was -1.6% (inactive).

For `CC(OC(=O)CNC(=O)C12CC3CC(CC(C3)C1)C2)C(=O)Nc1ccc(N2CCOCC2)cc1` (stereo not given), the inhibition is 4.1% (inactive) and the cell count was 663.

Regarding `CC(C)CC(c1nnnn1C(C)(C)C)N1CCN(C2CCCC2)CC1` (stereo not given), the cell count worked out at 487 and the inhibition is 7.1% (inactive).

In the case of `CCOC(=O)C1=C(c2ccccc2)N2CCS(=O)(=O)N=C2S1`, the cell count turned out to be 531 and the inhibition is 0.5% (inactive).

On to `CCOC(=O)Nc1ccc2c(c1)N(C(=O)CCN1CCOCC1)c1ccccc1S2`, for which the inhibition was -2.1% (inactive) and the cell count was found to be 313.

On to `c1cnc(NCCNc2ncccn2)nc1`, for which the inhibition was -5% (inactive) and the cell count worked out at 709.

As to `CN(C)C(=O)COc1ccc2cc(-c3ccccc3)c(=O)oc2c1`, the inhibition is -4% (inactive) and the cell count came to 300.

With `COc1ccc(COC(=O)c2n[nH]c3ccccc23)cc1F`, the inhibition was 3.9% (inactive) and the cell count was determined as 380.

Turning to `Cc1cc(C(=O)COC(=O)CCc2nc3ccccc3s2)c(C)n1C`, the cell count came out at 170 and the inhibition was -10.5% (inactive).

By inhibition is commonly meant the change of the read-out against control, counted positive when it falls.
